Assay [1] in a line: qHTS of pediatric cancer cell lines to identify multiple opportunities for drug repurposing: Primary screen for Saos-2 cells (AID 1347097). Further: nearly all actives have a fitted effect of over 40% in size. Further: potency means the concentration at half of the fitted maximal effect. The method in brief:
(§1)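 Viability was measured as metabolically active cells after 48 hours of treatment, read by CellTiter-Glo luminescence. Compounds were tested at multiple final concentrations, giving concentration-response curves.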
A general note: In qHTS, concentration-response curves come from the screen itself.

Assay [2] is described as follows: qHTS of pediatric cancer cell lines to identify multiple opportunities for drug repurposing: Primary screen for SK-N-SH cells (AID 1347098). Further: nearly all actives have a fitted effect of over 65% in size. Further: potency means the concentration at half of the fitted maximal effect. The method in brief:
(§2)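 Cells (500-1,000/well) rested 5 h, then received compounds for 48 h; metabolically active cells were measured by CellTiter-Glo luminescence. Final concentrations spanned up to 46 µM (MIPE, 11-point) or 0.59 nM-46 µM (NPC, 8-point) in primary screens, 11-point in follow-ups.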

Assay [3] can be described thus: qHTS of pediatric cancer cell lines to identify multiple opportunities for drug repurposing: Primary screen for NB1643 cells (AID 1347099). Further: nearly all actives have a fitted effect of over 50% in size. Further: potency means the concentration at half of the fitted maximal effect. In outline: as §1
The nature of assay [4]: qHTS of pediatric cancer cell lines to identify multiple opportunities for drug repurposing: Primary screen for LAN-5 cells (AID 1347100). Further: potency means the concentration at half of the fitted maximal effect. The method in brief: (§3)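 Cells (500-1,000/well) in growth media were settled 5 h at 37 degrees C, then given compounds for 48 h. Viability was read as CellTiter-Glo luminescence. Primary runs used MIPE at 11 points (0.78 nM-46 µM) and NPC at 8 points (0.59 nM-46 µM); follow-ups used 11 points.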

The nature of assay [5]: qHTS of pediatric cancer cell lines to identify multiple opportunities for drug repurposing: Primary screen for BT-12 cells (AID 1347101). Further: nearly all actives have a fitted effect of over 25% in size. Further: potency means the concentration at half of the fitted maximal effect. The method in brief: as §2
Assay [6] can be described thus: qHTS of pediatric cancer cell lines to identify multiple opportunities for drug repurposing: Primary screen for OHS-50 cells (AID 1347103). Further: nearly all actives have a fitted effect of over 40% in size. Further: potency means the concentration at half of the fitted maximal effect. The method in brief: as §2
Assay [7] is described as follows: qHTS of pediatric cancer cell lines to identify multiple opportunities for drug repurposing: Primary screen for MG 63 (6-TG R) cells (AID 1347105). Further: nearly all actives have a fitted effect of over 50% in size. Further: potency means the concentration at half of the fitted maximal effect. The method in brief: as §1
Assay [8] is described as follows: qHTS of pediatric cancer cell lines to identify multiple opportunities for drug repurposing: Primary screen for control Hh wild type fibroblast cells (AID 1347106).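 Further: series mostly up to about 46 µM; a drop in luminescence marks cytotoxicity and a rise apparent proliferation; nearly all actives have a fitted effect of over 55% in size.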 The method in brief:
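Viability after 48 h compound treatment at 37C, 500-1,000 cells/well, read as ATP luminescence with CellTiter-Glo. Primary screens used 11-point (MIPE, 0.78 nM-46 µM) or 8-point (NPC, 0.59 nM-46 µM) final concentrations; follow-up screens used 11-point dilutions.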

The nature of assay [9]: qHTS of pediatric cancer cell lines to identify multiple opportunities for drug repurposing: Primary screen for Rh18 cells (AID 1347102). Further: nearly all actives have a fitted effect of over 65% in size. Further: potency means the concentration at half of the fitted maximal effect. In outline: as §3
A short description of assay [10]: qHTS of pediatric cancer cell lines to identify multiple opportunities for drug repurposing: Primary screen for RD cells (AID 1347104). Further: nearly all actives have a fitted effect of over 55% in size. Further: potency means the concentration at half of the fitted maximal effect. The method in brief: as §1

The structures appear in SMILES notation. Inconclusive results are not listed. The source made the active and inactive calls. The call rests on the fitted dose curve; in most records, active means well fitted curve in the direction sought with a large enough effect; inconclusive means small, poorly fitted or top-dose-only effect, or another doubt; inactive means no such curve, though single readings can be large; an effect the other way counts as inactive or inconclusive.

For the molecule `CCC=CC[C@H]1C(=O)CC[C@@H]1CC(=O)OC`, the Potency result in [1], in assay [3], in assay [4], in assay [5], in [6] and in assay [7] was “inactive” throughout. In addition, in [8], the Potency entry was “inactive”. Also, the Potency in [2] is 19.2 µM (active).

On to `CC1(C)OC2CC3C4CC(F)C5=CC(=O)C=CC5(C)C4C(O)CC3(C)[C@]2(C(=O)CO)O1` (stereo partly specified), for which the Potency entry in assay [1], in assay [2], in assay [3], in [4], in [5] and in assay [9] was “inactive” in each case. The Potency result in assay [6], in assay [10] and in assay [7] was “inactive” each time.

As for `Cc1cc(OCCCS(C)(=O)=O)cc(C)c1-c1cccc(COc2ccc3c(c2)OC[C@H]3CC(=O)O)c1`, in assay [1], the Potency was 33.2 µM (active). In addition, the Potency entry in assay [2], in assay [9], in assay [7] and in [8] was “inactive” each time.

Consider `Cc1nn(Cc2ccccc2Cl)c(C)c1CN(C)CC(O)COc1ccc(Cl)cc1` (stereo unspecified), for which the Potency result in [1] and in assay [8] was “inactive” throughout. The Potency in [2] is 24.1 µM (active); in assay [3], 14.8 µM (active); in assay [4] it was 20.9 µM (active); in assay [6], 24.3 µM (active); in assay [10], 33.2 µM (active).

Take `C[C@@H](N)c1ccc(C(=O)Nc2ccnc3[nH]ccc23)cc1`: the Potency in assay [1] was 14.8 µM (active); in [2] it was 21.5 µM (active); in [4], 16.6 µM (active). In assay [7], the Potency result was “inactive”.

Take `O=c1[nH]c(=O)n([C@H]2C[C@@H](O)[C@@H](CO)O2)cc1I`: the Potency entry in assay [1], in assay [2], in [3], in assay [4], in [9] and in assay [6] was “inactive” each time. The Potency entry in assay [10], in assay [7] and in [8] was “inactive” each time.

Consider `Cc1nc(NC(=O)N2CCC[C@@H]2C(N)=O)sc1-c1csc(C(C)(C)C)n1`, for which the Potency in assay [1] is 11.8 µM (active); in assay [2], 15.2 µM (active); in [3], 5.9 µM (active); in [9], 7.43 µM (active); in assay [6], 1.72 µM (active); in [10], 1.66 µM (active). For the same molecule, the Potency in assay [7] is 5.9 µM (active).

Regarding `CCCCOCCOc1nc(-c2ccc(C(=O)O)c(F)c2)sc1C`, the Potency entry in [1], in assay [3], in [4], in assay [10] and in assay [8] was “inactive” each time. Besides, the Potency in assay [2] is 6.81 µM (active); in assay [6], 0.485 µM (active).

As for `O=C(O)c1nc(=O)[nH]c(=O)[nH]1`, the Potency result in assay [1], in [2], in assay [4], in assay [5], in [9] and in assay [6] was “inactive” throughout. The Potency result in assay [7] and in assay [8] was “inactive” in each case.

In the case of `O=C(O)Cc1cccc(OCCCN(Cc2cccc(C(F)(F)F)c2Cl)CC(c2ccccc2)c2ccccc2)c1`, the Potency result in [1], in assay [3] and in assay [8] was “inactive” throughout. Further, the Potency in assay [2] is 19.2 µM (active); in assay [5], 24.3 µM (active); in assay [6], 27.3 µM (active); in [10] it was 33.2 µM (active); in assay [7], 23.5 µM (active).

Turning to `NS(=O)(=O)c1cc(Cl)c(Cl)c(S(N)(=O)=O)c1`, the Potency entry in assay [1], in assay [2], in [4], in assay [5], in assay [9] and in [6] was “inactive” throughout. The Potency result in assay [7] and in assay [8] was “inactive” each time.

Take `CCc1cc(-c2n[nH]c(C)c2-c2ccc3c(c2)OCCO3)c(O)cc1O`: the Potency in assay [1] is 14.8 µM (active); in assay [2], 9.61 µM (active); in [3], 10.5 µM (active); in assay [4], 5.9 µM (active); in [9], 6.62 µM (active); in [6], 9.68 µM (active). The Potency result in assay [8] was “inactive”.

`CCn1c(-c2nonc2N)nc2cncc(CNC3CCNCC3)c21`: the Potency was 11.8 µM (active) in assay [1], 24.1 µM (active) in [2] and 20.9 µM (active) in [4]. In addition, in [8], the Potency result was “inactive”.

For the molecule `O=C(c1ccc(F)c(F)c1Nc1ccc(I)cc1F)N1CC(O)([C@H]2CCCCN2)C1`, the Potency in assay [1] was 1.87 µM (active); in [2] it was 6.07 µM (active); in assay [4], 0.935 µM (active); in assay [5] it was 1.09 µM (active); in [9] it was 16.6 µM (active); in assay [6], 1.09 µM (active). Moreover, the Potency is 0.526 µM (active) in [10] and 29.6 µM (active) in assay [7].

Take `CC[C@H](CC#N)OC(=O)N[C@@H](C)c1cccc(NC(=O)Nc2ccc(-c3cnco3)c(OC)c2)c1`: the Potency is 18.7 µM (active) in assay [1], 0.743 µM (active) in assay [3], 0.662 µM (active) in assay [4] and 0.611 µM (active) in assay [5]. Further, the Potency result in assay [9] was “inactive”.

Regarding `Cc1cccc(Nc2nc(N[C@@H]3CCCC[C@H]3N)ncc2C(N)=O)c1`, the Potency in assay [1] is 8.33 µM (active); in assay [2], 27.1 µM (active); in assay [4], 18.7 µM (active); in assay [5] it was 30.6 µM (active); in assay [9], 20.9 µM (active); in [6], 7.69 µM (active). Besides, the Potency in assay [10] is 16.6 µM (active); in assay [7] it was 14.8 µM (active).

As to `CN1C(=O)C(Cc2c[nH]c3ccccc23)NC1=S` (stereo unspecified), the Potency entry in assay [1], in [2], in assay [4], in assay [5], in assay [9] and in [6] was “inactive” throughout. For the same molecule, the Potency entry in assay [7] and in assay [8] was “inactive” throughout.

Consider `O=C(C=Cc1ccc(O)cc1)c1ccc(O)cc1O`, for which the Potency in assay [1] was 18.7 µM (active); in assay [2] it was 6.07 µM (active); in [3] it was 13.2 µM (active); in assay [4], 20.9 µM (active). The Potency result in [9] and in [8] was “inactive” in each case.

Take `C[C@@]1(c2cc(-c3cncnc3)c(F)cc2F)CCSC(N)=N1`: the Potency is 2.96 µM (active) in [1]; 12.1 µM (active) in [2]; 3.72 µM (active) in [4]; 3.85 µM (active) in assay [5]; 2.73 µM (active) in assay [6]; 2.09 µM (active) in assay [10]. The Potency entry in assay [7] and in assay [8] was “inactive” each time.

As to `O=C(Nc1ncc(SCCN2CCCC2)s1)[C@]1(c2ccc(S(=O)(=O)C3CC3)cc2)C[C@@H]1C1CCCCC1`, the Potency in assay [1] is 33.2 µM (active); in assay [4], 23.5 µM (active); in assay [5] it was 27.3 µM (active); in assay [9] it was 20.9 µM (active); in assay [10], 14.8 µM (active); in assay [7], 29.6 µM (active). In [2], the Potency entry was “inactive”.
